“And” between values parts separate entries of the source, which are not always exact repeats. Identical values can stand only once. The source made the active and inactive calls. The rule behind the calls is not given here.

A short description of the assay: liver-stage malaria parasite load reduction – cell-based, known kinase inhibitor set, luminescence, hepatoma host viability (AID 624392).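 Note: infected cells incubated roughly two days before readout.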 Conditions: Plasmodium liver stage in hepatoma cells, luciferase luminescence, concentration not given here; liver cell % of control: measured here: host liver cell viability; parasite % of control: stronger effect = lower value.
As for `CS(=O)(=O)CCn1c(=O)c(Oc2ccc(F)cc2F)cc2cnc(NC3CCOCC3)nc21`, the liver cell % of control was 122% and the parasite % of control was 63% (inactive).

As for `N#Cc1c(C(=O)c2ccccc2)cnn1-c1ccccc1`, the liver cell % of control was found to be 104% and the parasite % of control was 56.2% (inactive).

For the molecule `O=C1NC(=Nc2ccccc2)SC1=Cc1ccc2ncccc2c1`, the liver cell % of control is 124% and the parasite % of control is 68.1% (inactive).

Take `Fc1ccc(-c2c(-c3ccncc3)[nH]c3cccnc23)cc1`: the liver cell % of control was determined as 141% and the parasite % of control is 1.58% (active).

As for `CC(C)Nc1ncc2cc(Oc3ccc(F)cc3F)c(=O)n(C)c2n1`, the parasite % of control was 50.9% (inactive) and the liver cell % of control was 99.2%.

`CC(O)CNc1cc(-c2[nH]c3cccnc3c2-c2ccc(F)cc2)ccn1` (stereo not given): the liver cell % of control stood at 229% and the parasite % of control is 13.2% (inactive).

Take `CCOc1ccccc1CCN=C1NC(=O)C(=Cc2ccc3ncccc3c2)S1`: the liver cell % of control came out at 106% and the parasite % of control is 66% (inactive).

Turning to `CCCCCNC(=O)C1CCCN2C(=O)CCC(NC(=O)C(Cc3ccc(OP(=O)(O)O)cc3)NC(C)=O)C(=O)N12` (stereo not given), the parasite % of control was 50.1% (inactive) and the liver cell % of control came to 106%.

Regarding `Cn1cc(C2=C(c3cn(CCCN=C(N)N)c4ccccc34)C(=O)NC2=O)c2ccccc21`, the liver cell % of control came out at 110% and the parasite % of control is 44.7% (inactive).

Turning to `Nc1c(C(=O)c2ccccc2)cnn1-c1ccc(F)cc1`, the parasite % of control was 76.7% (inactive) and the liver cell % of control came to 97.1%.

Turning to `CC(c1ccccc1)C(C(=O)Nc1ccc(I)cc1F)N1C(=O)NC(c2ccc(OCC(O)CO)cc2)C1=O` (stereo not given), the parasite % of control was 72.5% (inactive) and the liver cell % of control came out at 85.7%.

In the case of `O=C1NC(=NCCc2ccc(Br)cc2)SC1=Cc1ccc2ncccc2c1`, the parasite % of control is 66.4% (inactive) and the liver cell % of control worked out at 140%.

Consider `N#CCn1c(=O)c(Oc2ccc(F)cc2F)cc2cnc(NC3CCOCC3)nc21`, for which the parasite % of control was 58.4% (inactive) and the liver cell % of control came to 96.2%.

With `COc1ccc(F)cc1C(=O)c1cnc(NC2CCN(S(C)(=O)=O)CC2)nc1N`, the liver cell % of control is 97.2% and the parasite % of control is 587% (inactive).

In the case of `Cc1ccccc1-n1ncc(C(=O)c2ccccc2)c1N`, the liver cell % of control is 104% and the parasite % of control is 52.3% (inactive).

With `Nc1c(C(=O)c2ccc(C#CCN3CCOCC3)cc2)cnn1-c1ccc(F)cc1`, the parasite % of control was 75.7% (inactive) and the liver cell % of control stood at 110%.

On to `Cn1cc(C2=C(c3ccc(N)cc3)C(=O)NC2=O)c2ccccc21`, for which the parasite % of control is 32.1% (inactive) and the liver cell % of control came to 135%.

Consider `Nc1c(C(=O)c2cccc(C(O)(CO)CO)c2)cnn1-c1ccc(F)cc1`, for which the liver cell % of control was 95.6% and the parasite % of control is 51.5% (inactive).

Regarding `Cn1cc(C2=C(c3cn(C)c4cc(C(N)=O)ccc34)C(=O)NC2=O)c2ccccc21`, the parasite % of control was 59.1% (inactive) and the liver cell % of control is 96.9%.

Regarding `Cn1cc(C2=C(c3cccc(Br)c3)C(=O)NC2=O)c2ccccc21`, the liver cell % of control turned out to be 153% and the parasite % of control was 39.5% (inactive).

Regarding `O=C1NC(=NC(CO)c2ccccc2)SC1=Cc1ccc2ncccc2c1` (stereo not given), the parasite % of control was 71.9% (inactive) and 55.3% (inactive); the liver cell % of control is 113% and 90.5%.

On to `O=C1NC(=NCc2ccccc2)SC1=Cc1ccc2ncccc2c1`, for which the liver cell % of control was 99.5% and the parasite % of control is 34.9% (inactive).

As to `Nc1c(C(=O)c2cccc(OCCN3CCOCC3)c2)cnn1-c1ccc(F)cc1`, the liver cell % of control is 121% and the parasite % of control was 47.9% (inactive).

On to `COc1ccc2c(C3=C(c4cn(C)c5ccccc45)C(=O)NC3=O)cn(C)c2c1`, for which the parasite % of control was 31.4% (inactive) and the liver cell % of control turned out to be 79.3%.

On to `Cn1cc(C2=C(n3ccc4ccccc43)C(=O)NC2=O)c2ccccc21`, for which the liver cell % of control was 130% and the parasite % of control was 37.7% (inactive).

(Values after PubChem BioAssay.)
